PubChem BioAssay AID651791 (National Center for Advancing Translational Sciences (NCATS), 2012)
Results filed as inconclusive are left out. Active and inactive are the calls of the source. Calls come from the whole dose curve; as a rule, active = well fitted inhibition curve with a large enough effect; inconclusive = small, poorly fitted or top-dose-only effect; inactive = no such curve, though single readings can be large or run the other way.

Assay: InCell qHTS Assay for Inhibitors of the mTORC1 Signaling Pathway in MEF (Tsc2-/-, p53-/-) Cells: Hit Validation;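 note: phospho-S6 Ser235/236 signal normalized to propidium iodide cell count per well; nearly all actives have a fitted effect of over 75% in size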
Details: phospho-rpS6 immunofluorescence, 24 h; activity change, negative = inhibition: at 38.3 µM (top of the series)
Potency is the fitted concentration of half-maximal effect.

Row | Structure (SMILES) | activity change, negative = inhibition | Potency
1 | CCCC1=Nc2cc(C(=O)NCc3ccccc3)ccc2Sc2ccccc21 | -100% | 
2 | CCc1nnc(NC(=O)c2nc(S(=O)(=O)Cc3cccc(C)c3)ncc2Cl)s1 |  | 4.14 µM (active)
3 | CN(c1ccccc1)S(=O)(=O)c1ccc(NC(=O)c2nc(S(C)(=O)=O)ncc2Cl)cc1 |  | 2.07 µM (active)
4 | COc1ccc(-c2ccc(CCC(=O)O)n2-c2cc(Cl)ccc2O)cc1 | -100% | 
5 | Cc1ccc(O)c(C(CC(=O)NCC2(c3ccccc3)CCCC2)c2ccccc2)c1 (configuration not stated) | -100% | 
6 | O=C1c2[nH]nc(-c3ccccc3O)c2C(c2ccc(Cl)cc2)N1CCc1ccccc1 (configuration not stated) | -21.4% | 
7 | CCCN1C(=O)C(Cc2nc3ccccc3c(=O)n2CC)c2cc(Br)ccc21 (configuration not stated) | -100% | 
8 | CCOc1ccc(N(Cc2ccccc2)C(=O)c2nc(S(C)(=O)=O)ncc2Cl)cc1 |  | 2.93 µM (active)
9 | Cc1ccccc1CS(=O)(=O)c1ncc(Cl)c(C(=O)Nc2nnc(C(C)C)s2)n1 |  | 18.5 µM (active)
10 | CSc1ccc(CCNC(=O)C(C)n2nc(C)c3sc4ccccc4c3c2=O)cc1 (configuration not stated) | -100% | 
11 | O=C(NCc1ccccc1)c1ccc2c(c1)N(Cc1ccccc1F)C(=O)c1ccccc1S2=O (configuration not stated) | -100% | 
12 | O=C(Nc1ccc2nc(SCC(=O)N3CCCc4ccccc43)sc2c1)c1ccccc1F | -100% | 
13 | CCCCN1C(=O)C(O)(CC(=O)c2ccc(C(C)(C)C)cc2)c2ccccc21 (configuration not stated) | -28.2% | 
14 | Cc1c(Cl)ccc2sc(NC(=O)c3ccc(S(=O)(=O)N4CCCc5ccccc54)cc3)nc12 | -3.12% | 
15 | Cc1cccc(NS(=O)(=O)c2ccc3[nH]c4c(c3c2)CCCCCC4)c1 | -100% | 
16 | CCc1nn(CC(=O)NCc2ccccc2)c(=O)c2cccn12 | -100% | 
17 | COC(=O)c1ccc(NC(=O)c2nc(-c3ccc(Cl)cc3)n3c2CCCCC3)cc1 | -100% | 
18 | Cc1cccc(C)c1Nc1sc(C(=O)c2ccccc2)c(N)c1S(=O)(=O)c1ccccc1 | -100% | 
19 | CC(C)S(=O)(=O)c1oc(-c2cccs2)nc1S(=O)(=O)c1ccc(F)cc1 |  | 1.47 µM (active)

Row | Structure (SMILES) | activity change, negative = inhibition | Potency
20 | Cc1ccc(CN(Cc2cccn2-c2nnc(N3CCCC3=O)s2)C(=O)Nc2ccccc2C(F)(F)F)cc1 | -100% | 
21 | CCCN1C(=O)C(Cc2nc3ccccc3c(=O)n2CC)c2ccccc21 (configuration not stated) | -100% | 
22 | CCCCS(=O)(=O)c1oc(-c2cccs2)nc1S(=O)(=O)c1ccccc1 |  | 1.47 µM (active)
23 | CCC(Sc1nncn2c1cc1oc(C)cc12)C(=O)Nc1ccc(F)cc1 (configuration not stated) | -100% | 
24 | CCN(CCCNC(=O)c1cc2c(=O)[nH]c3ccccc3c2s1)c1ccccc1 | -100% | 
25 | CCN(c1ccccc1)S(=O)(=O)c1cc(C(=O)Nc2ccc(Br)cc2)ccc1F | -100% | 
26 | CC1CCCCN1c1nnc(NC(=O)Nc2ccccc2F)s1 (configuration not stated) | -100% | 
27 | COc1ccc(C2CC(=O)c3c([nH]c(C(=O)OC4CCCCCC4)c3C)C2)cc1OC (configuration not stated) | -100% | 
28 | Cc1cccc(CS(=O)(=O)c2ncc(Cl)c(C(=O)Nc3nnc(C(C)C)s3)n2)c1 |  | 13.1 µM (active)
29 | CCN(Cc1nc(-c2ccc(OC)cc2)oc1C)S(=O)(=O)c1ccc(Cl)cc1 | -100% | 
30 | CCS(=O)(=O)c1oc(-c2ccc(F)cc2)nc1S(=O)(=O)c1ccccc1 |  | 0.736 µM (active)
31 | CC(C)S(=O)(=O)c1oc(-c2ccc(F)cc2)nc1S(=O)(=O)c1ccc(F)cc1 |  | 0.927 µM (active)
32 | COc1cc(Cl)c(C)cc1NC(=O)C1CCN(c2nc3ccccc3n3cccc23)CC1 | -100% | 
33 | Cc1nn(C(C)C(=O)NC2CCC(C)CC2)c(=O)c2c1sc1ccccc12 (configuration not stated) | -100% | 
34 | COc1ccc(Cl)cc1NC(=O)CCCS(=O)(=O)c1nc(-c2ccc(OC)c(OC)c2)cc(C(F)(F)F)n1 |  | 14.7 µM (active)
35 | CC(C)CS(=O)(=O)c1oc(-c2ccc(F)cc2)nc1S(=O)(=O)c1ccccc1 |  | 3.29 µM (active)
36 | COc1ccc(C(=O)Nc2ccc(OCc3cc(=O)n4ccccc4n3)cc2)cc1 | -100% | 
37 | CCNS(=O)(=O)c1ccc(NC(=O)CSc2nc(-c3ccco3)cc(C(F)(F)F)n2)cc1 | -13.9% | 
